The nature of experiment [1]: ATG_CRE_CIS: Attagene CIS-FACTORIAL HepG2 Assay for human cAMP Responsive Element (CRE) binding protein 3 (AID 2282926). As to conditions: HepG2 CRE cis-reporter, Attagene multiplexed mRNA; actives raise or lower the signal. In a few lines:
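Human liver HepG2, transient MRTU transfection, 24 h compound exposure. Total RNA → oligo(dT) RT → PCR → 6-FAM primer extension → HpaI cut → CE. Activity called both directions vs DMSO.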

The target in experiment [2] is CCAAT/enhancer-binding protein beta (Homo sapiens) (UniProt P17676). Briefly: ATG_C_EBP_CIS: Attagene CIS-FACTORIAL HepG2 Assay for human CCAAT/Enhancer Binding Protein (C/EBP) beta (AID 2282927). As to conditions: HepG2 Attagene cis-factorial transcription factor reporter; actives raise or lower the signal. In a few lines:
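Transiently transfected HepG2 (MRTU library, endogenous TF-driven promoters); 24 h dosing; total RNA → oligo(dT) RT → PCR → 6-FAM primer extension → HpaI digest → CE; fit bidirectionally vs DMSO.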

Experiment [3] in a line: ATG_CMV_CIS: Attagene CIS-FACTORIAL HepG2 Assay for human CMV (Internal Marker) (AID 2282928).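 Also: endpoint acts as a background internal control marker rather than a target.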 As to conditions: HepG2 CMV promoter reporter, transcription factor profiling; actives raise or lower the signal. In a few lines:
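CMV internal-marker background readout in transiently transfected HepG2 cells bearing cis-regulated reporter units. Reporter mRNA is measured 24 h after dosing by RT-PCR and capillary electrophoresis, with bidirectional fitting against DMSO.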

Experiment [4] can be described thus: ATG_DR4_LXR_CIS: Attagene CIS-FACTORIAL HepG2 Assay for human Liver X Receptor (LXR), DR4 submotif (AID 2282929). Conditions: HepG2 Attagene DR4 cis-reporter, mRNA transcription; actives raise or lower the signal. In a few lines: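 HepG2 cells transiently transfected with cis-promoter-driven multiplexed reporter units (DR4 element) were dosed for 24 h. Reporter mRNA was quantified by RT-PCR, fluorescent primer extension, HpaI digestion and capillary electrophoresis; bidirectional fitting versus DMSO baseline.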

Experiment [5] is described as follows: ATG_AP_1_CIS: Attagene CIS-FACTORIAL HepG2 Assay for human Activator Protein 1 (AP-1) (AID 2282931). Conditions: HepG2 Attagene cis-factorial AP-1 reporter mRNA; actives raise or lower the signal. In a few lines:
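HepG2 cells transiently transfected with cis-element-driven multiplex reporter units; 24 h compound exposure. Reporter mRNA quantified by RT-PCR, FAM-labelled fragments resolved by capillary electrophoresis; bidirectional fit versus DMSO baseline.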

Experiment [6] in a line: ATG_AP_2_CIS: Attagene CIS-FACTORIAL HepG2 Assay for human Activator Protein 2 (AP-2) (AID 2282932). As to conditions: HepG2 AP-2 cis-reporter, Attagene transcription factor profiling; actives raise or lower the signal. In a few lines: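 Multiplexed mRNA reporter assay in HepG2: cis-regulated units report endogenous factor activity after 24 h treatment. Fluorescence from capillary electrophoresis of RT-PCR products gives the signal, with DMSO as baseline.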

Experiment [7] is described as follows: ATG_BRE_CIS: Attagene CIS-FACTORIAL HepG2 Assay for human Bone Morphogenetic Protein (BMP) Response Element (BRE) (AID 2282933). As to conditions: HepG2 BMP response element reporter, Attagene transcription factor profiling; actives raise or lower the signal. In a few lines:
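After a 24 h chemical treatment, transiently transfected HepG2 cells were lysed for RNA; reporter transcripts were quantified by fluorescent RT-PCR and capillary electrophoresis, normalised to DMSO.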

Experiment [8] addresses Transcription factor E2F1 (Homo sapiens) (UniProt Q01094). Briefly: ATG_E2F_CIS: Attagene CIS-FACTORIAL HepG2 Assay for human E2F Transcription Factor 1 (AID 2282935). As to conditions: HepG2 Attagene cis-reporter, E2F reporter RNA transcripts; actives raise or lower the signal. In a few lines: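 Measures reporter transcript levels via RT-PCR with capillary electrophoresis detection in HepG2 cells harboring cis-regulated reporter units; 24 h post-dose; bidirectional curve fitting with DMSO as baseline.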

Experiment [9] can be described thus: ATG_E_Box_CIS: Attagene CIS-FACTORIAL HepG2 Assay for human Enhancer Box (E-box) (AID 2282936). As to conditions: HepG2 E-box cis-reporter transcription, actives raise or lower the signal. In a few lines: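 First, HepG2 cells receive multiple cis-regulated reporter constructs by transient transfection. Next, chemicals are applied for 24 h. Finally, reporter mRNA is quantified via RT-PCR and capillary electrophoresis, with DMSO as baseline.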

Experiment [10] in a line: ATG_M_61_CIS: Attagene CIS-FACTORIAL HepG2 Assay for M61 Transcription Factor (Internal Marker) (AID 2282937). Conditions: HepG2 Attagene CIS-FACTORIAL M61 internal marker reporter; actives raise or lower the signal. In a few lines: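 HepG2 cells transiently transfected with cis-element-driven multiple reporter transcription units, dosed for 24 h. Reporter mRNA measured by RT-PCR, 6-FAM primer-extension labelling, HpaI digestion and capillary electrophoresis; bidirectional fit versus DMSO baseline.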

Experiment [11] is described as follows: ATG_EGR_CIS: Attagene CIS-FACTORIAL HepG2 Assay for human Early Growth Response 1 (EGR1) (AID 2282938). Conditions: HepG2 Attagene CIS-FACTORIAL EGR reporter mRNA; actives raise or lower the signal. In a few lines:
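HepG2 cells transiently transfected with cis-promoter-driven multiplexed reporter transcription units; reporter mRNA measured 24 h after compound dosing by RT-PCR, 6-FAM primer extension, HpaI digestion and capillary electrophoresis. Bidirectional fit versus DMSO baseline.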

Experiment [12] can be described thus: ATG_Ets_CIS: Attagene CIS-FACTORIAL HepG2 Assay for human Erythroblast Transformation Specific (ETS) (AID 2282941). As to conditions: HepG2 ETS cis-reporter transcription, actives raise or lower the signal. In a few lines: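 HepG2 cells transfected with multiple cis-regulated reporter units measuring endogenous ETS-driven transcription, 24 h after dosing. Reporter mRNA quantified by RT-PCR with capillary electrophoresis; bidirectional fit relative to DMSO.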

Experiment [13] in a line: ATG_FoxO_CIS: Attagene CIS-FACTORIAL HepG2 Assay for human Forkhead box O (FoxO) (AID 2282943). Conditions: HepG2 Attagene cis-reporter, FoxO element, mRNA; actives raise or lower the signal. In a few lines:
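Read-out: fluorescence of 6-FAM-labelled reporter cDNA fragments resolved by capillary electrophoresis. Transiently transfected HepG2 cells were dosed for 24 h; activity fitted in both directions relative to DMSO controls.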

The nature of experiment [14]: ATG_GATA_CIS: Attagene CIS-FACTORIAL HepG2 Assay for human GATA Binding Protein (AID 2282944). As to conditions: HepG2 GATA cis-element reporter, Attagene multiplex mRNA; actives raise or lower the signal. In a few lines: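 Measures endogenous transcription factor-driven reporter mRNA in HepG2 cells transiently carrying cis-regulated constructs. 24 h dosing; RNA via oligo(dT) reverse transcription, PCR, HpaI digestion, capillary electrophoresis; fitted relative to DMSO.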

The nature of experiment [15]: ATG_GLI_CIS: Attagene CIS-FACTORIAL HepG2 Assay for human Zinc Finger Protein GLI1 (AID 2282945). Conditions: HepG2, Attagene cis-factorial reporter mRNA, GLI element; actives raise or lower the signal. In a few lines:
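Transiently transfected HepG2 cells report endogenous transcription factor activity via cis-element-driven reporter units. After 24 h compound exposure, reporter mRNA was measured by RT-PCR with capillary electrophoresis; bidirectional fitting against DMSO baseline.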

A short description of experiment [16]: ATG_ISRE_CIS: Attagene CIS-FACTORIAL HepG2 Assay for human Interferon Regulatory Factor 1 (IRF1) binding to an Interferon-Stimulated Response Element (ISRE) (AID 2282948). As to conditions: HepG2 ISRE cis-reporter (Attagene), mRNA transcription readout; actives raise or lower the signal. In a few lines:
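Transiently transfected HepG2 cells carrying cis-element reporter units, dosed 24 hours. Reporter mRNA quantified by RT-PCR, fluorescent primer extension, HpaI digestion and capillary electrophoresis. Bidirectional fitting relative to DMSO.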

Experiment [17] is described as follows: ATG_M_32_CIS: Attagene CIS-FACTORIAL HepG2 Assay for M32 Transcription Factor (Internal Marker) (AID 2282949).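 Also: background control marker of the multiplexed CIS panel rather than a real target.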 Conditions: HepG2 Attagene cis-factorial M32 reporter, mRNA; actives raise or lower the signal. In a few lines: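 Following 24 h chemical exposure of HepG2 cells transiently expressing cis-promoter reporter constructs, reporter transcript levels were determined by RT-PCR with fluorescent labelling and capillary electrophoresis, then fitted bidirectionally against DMSO.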

Experiment [18] is described as follows: ATG_M_06_CIS: Attagene CIS-FACTORIAL HepG2 Assay for M06 Transcription Factor (Internal Marker) (AID 2282950). Conditions: HepG2 Attagene CIS-FACTORIAL M06 internal marker reporter; actives raise or lower the signal. In a few lines: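 One of many multiplexed endpoints: HepG2 reporter mRNA after 24 h dosing, detected by RT-PCR and capillary electrophoresis fluorescence; gain or loss of signal analysed against DMSO.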

The target of experiment [19] is Paired box protein Pax-6 (Homo sapiens) (UniProt P26367). Briefly: ATG_Pax6_CIS: Attagene CIS-FACTORIAL HepG2 Assay for human Paired Box 6 (PAX6) (AID 2282956). As to conditions: HepG2 CIS-FACTORIAL PAX6 reporter transcription, RNA readout; actives raise or lower the signal. In a few lines: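 HepG2 cells transiently transfected with cis-promoter-driven multiplexed reporter units sensing endogenous transcription factor activity; 24 h chemical exposure. Reporter mRNA quantified by RT-PCR, 6-FAM labelling, HpaI digestion and capillary electrophoresis; bidirectional fit versus DMSO baseline.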

A short description of experiment [20]: ATG_PXRE_CIS: Attagene CIS-FACTORIAL HepG2 Assay for human Pregnane X Receptor Element (PXRE) (AID 2282957). As to conditions: HepG2 Attagene CIS-FACTORIAL PXRE reporter, mRNA; actives raise or lower the signal. In a few lines: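 Transfect HepG2 with MRTUs (cis promoter elements); dose chemical, incubate 24 h; isolate RNA, RT with oligo(dT), PCR, 6-FAM label, HpaI cut, CE. Gain/loss fit vs DMSO.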

Structures are written as SMILES. Calls of active or inactive are those of the source. The calls were made as follows: active = hit-call score of the fitted dose curve at least 0.9, where 1 is the maximum; inactive = score below 0.9.

Transcription factor E2F1 (Homo sapiens), sequence (Q01094 whole entry, looked up): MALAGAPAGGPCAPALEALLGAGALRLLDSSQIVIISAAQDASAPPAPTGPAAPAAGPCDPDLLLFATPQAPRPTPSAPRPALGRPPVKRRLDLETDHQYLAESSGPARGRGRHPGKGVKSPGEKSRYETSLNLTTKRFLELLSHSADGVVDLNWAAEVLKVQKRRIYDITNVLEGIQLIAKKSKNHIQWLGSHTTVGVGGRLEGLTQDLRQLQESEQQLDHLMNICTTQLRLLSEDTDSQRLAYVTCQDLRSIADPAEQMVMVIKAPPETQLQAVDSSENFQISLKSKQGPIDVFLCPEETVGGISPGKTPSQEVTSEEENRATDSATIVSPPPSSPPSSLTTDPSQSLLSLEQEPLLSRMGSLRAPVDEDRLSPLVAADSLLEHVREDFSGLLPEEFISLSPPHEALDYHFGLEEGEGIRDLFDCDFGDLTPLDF
CCAAT/enhancer-binding protein beta (Homo sapiens), sequence (P17676 whole entry, looked up): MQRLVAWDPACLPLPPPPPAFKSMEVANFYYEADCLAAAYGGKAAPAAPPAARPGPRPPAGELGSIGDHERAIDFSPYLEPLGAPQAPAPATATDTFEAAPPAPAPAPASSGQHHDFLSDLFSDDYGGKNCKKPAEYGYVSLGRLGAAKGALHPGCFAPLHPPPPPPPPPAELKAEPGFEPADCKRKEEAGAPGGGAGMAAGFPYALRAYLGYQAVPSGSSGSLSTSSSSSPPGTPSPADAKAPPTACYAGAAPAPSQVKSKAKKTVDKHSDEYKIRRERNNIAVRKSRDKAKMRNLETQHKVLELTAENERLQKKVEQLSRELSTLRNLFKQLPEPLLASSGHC
Paired box protein Pax-6 (Homo sapiens), sequence (P26367 whole entry, looked up): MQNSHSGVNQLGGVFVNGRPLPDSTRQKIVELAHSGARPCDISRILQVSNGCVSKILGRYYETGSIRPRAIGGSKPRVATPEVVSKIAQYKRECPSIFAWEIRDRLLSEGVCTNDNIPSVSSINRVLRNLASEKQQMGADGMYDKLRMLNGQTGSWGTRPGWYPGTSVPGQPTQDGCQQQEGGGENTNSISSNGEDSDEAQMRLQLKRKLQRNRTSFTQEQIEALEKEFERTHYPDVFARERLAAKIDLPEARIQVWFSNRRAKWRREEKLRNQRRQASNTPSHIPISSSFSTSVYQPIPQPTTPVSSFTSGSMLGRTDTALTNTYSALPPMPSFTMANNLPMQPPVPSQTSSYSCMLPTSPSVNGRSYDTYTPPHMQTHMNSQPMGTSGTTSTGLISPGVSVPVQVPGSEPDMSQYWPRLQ

Consider `Cc1ccccc1S(=O)(=O)O`, for which the outcome in [1], in [2], in [3], in experiment [4], in experiment [5] and in experiment [6] was inactive. Besides, the outcome in [7], in experiment [8], in experiment [9], in [10], in experiment [11] and in experiment [12] was inactive. For the same molecule, the molecule was classed as inactive in experiment [13], in [14], in experiment [15], in experiment [16], in [17] and in experiment [18]. In experiment [19], the molecule was classed as inactive. For the same molecule, the AC50 in [20] was 70.6 µM (active).
With `C=C(C)C(=O)OCC1CCCO1` (stereo not given), the molecule was called inactive in [1], in experiment [2], in experiment [3], in experiment [4], in experiment [5] and in experiment [6]. Moreover, the molecule was called inactive in experiment [7], in experiment [8], in experiment [9], in experiment [10], in experiment [11] and in experiment [12]. Moreover, the molecule was classed as inactive in experiment [13], in experiment [14], in experiment [15], in experiment [16], in experiment [17] and in experiment [18]. Moreover, the call in experiment [19] and in experiment [20] was inactive.
In the case of `CCCCOC(=O)COc1ccc(Cl)cc1Cl`, the molecule was called inactive in experiment [1], in experiment [2], in experiment [3], in experiment [4], in experiment [5] and in experiment [6]. Moreover, the result in [7], in experiment [8], in [9], in experiment [10], in experiment [11] and in experiment [12] was inactive. Moreover, the molecule was classed as inactive in [13], in [14], in experiment [15], in [16], in experiment [17] and in experiment [18]. In addition, the molecule was called inactive in experiment [19] and in experiment [20].
For `OCCc1ccccn1`, the call in experiment [1], in [2], in [3], in experiment [4], in experiment [5] and in experiment [6] was inactive. In addition, the molecule was classed as inactive in [7], in experiment [8], in [9], in experiment [10], in [11] and in [12]. Also, the outcome in experiment [13], in experiment [14], in experiment [15], in experiment [16], in experiment [17] and in experiment [18] was inactive. The outcome in [19] and in experiment [20] was inactive.
`CCOc1ccc2c(c1)C(C)CC(C)(C)N2` (stereo not given): the call in experiment [1], in experiment [2], in [3], in [4], in experiment [5] and in [6] was inactive. Moreover, the call in [7], in experiment [8], in experiment [9], in [10], in experiment [11] and in experiment [12] was inactive. For the same molecule, the molecule was classed as inactive in experiment [13], in experiment [14], in experiment [15], in experiment [16], in [17] and in [18]. Besides, in experiment [19], the outcome was inactive. Also, the AC50 in experiment [20] was 2 µM (active).
With `C=CN1CCCCCC1=O`, the molecule was classed as inactive in experiment [1], in [2], in [3], in experiment [4], in experiment [5] and in experiment [6]. Also, the result in experiment [7], in experiment [8], in experiment [9], in experiment [10], in experiment [11] and in experiment [12] was inactive. Besides, the molecule was classed as inactive in experiment [13], in [14], in [15], in experiment [16], in experiment [17] and in experiment [18]. For the same molecule, the outcome in experiment [19] and in [20] was inactive.
In the case of `CCCCCCCCCC/C=C/C1CC(=O)OC1=O` (stereo not given), the molecule was called inactive in experiment [1], in [2], in experiment [3], in experiment [4], in experiment [5] and in experiment [6]. The molecule was called inactive in experiment [7], in experiment [8], in experiment [9], in experiment [10], in [11] and in [12]. The molecule was classed as inactive in [13], in experiment [14], in experiment [15], in experiment [16], in experiment [17] and in experiment [18]. In addition, the molecule was called inactive in experiment [19] and in experiment [20].

Values taken from PubChem BioAssay (EPA / NIEHS).
